# Screens deposited in PubChem by several laboratories.
# ALR inh – blocks human ALR sulfhydryl oxidase activity | P55789 | purified ALR, DTT oxidation, H2O2 HRP-luminol luminescence | inhibition, % (test concentration not listed) | 290,000 compounds, 3.8% hits;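 active = mean replicate inhibition above about 79%, with every replicate also reaching it, limit read from the data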
# Target sequence (P55789 whole entry, looked up): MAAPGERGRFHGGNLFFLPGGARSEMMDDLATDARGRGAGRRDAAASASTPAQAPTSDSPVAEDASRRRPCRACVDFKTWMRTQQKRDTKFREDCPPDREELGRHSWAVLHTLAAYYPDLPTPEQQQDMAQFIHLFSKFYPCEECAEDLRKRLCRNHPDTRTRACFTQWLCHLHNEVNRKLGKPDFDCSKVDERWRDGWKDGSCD
# LANA-H2A inh – blocks KSHV LANA binding to histone H2A/H2B; inhibition, % (test concentration not listed); 320,000 compounds, 0.6% hits; cell-free LANA-H2A/H2B peptide, fluorescence polarization; Q9QR71; AID 2629; in the data active = inhibition mostly above about 10%, no sharp cut-off; inactive = mostly below about 6.7%
# PRMT1 FP inh – blocks human protein arginine methyltransferase 1; Q99873; recombinant PRMT1, activity-based probe fluorescence polarization; inhibition, % at 2.79 µM; 370,000 compounds, 1.3% hits;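 active = inhibition above about 21% made by adding two undisclosed values, limit read from the data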
# Target sequence (Q99873 whole entry, looked up): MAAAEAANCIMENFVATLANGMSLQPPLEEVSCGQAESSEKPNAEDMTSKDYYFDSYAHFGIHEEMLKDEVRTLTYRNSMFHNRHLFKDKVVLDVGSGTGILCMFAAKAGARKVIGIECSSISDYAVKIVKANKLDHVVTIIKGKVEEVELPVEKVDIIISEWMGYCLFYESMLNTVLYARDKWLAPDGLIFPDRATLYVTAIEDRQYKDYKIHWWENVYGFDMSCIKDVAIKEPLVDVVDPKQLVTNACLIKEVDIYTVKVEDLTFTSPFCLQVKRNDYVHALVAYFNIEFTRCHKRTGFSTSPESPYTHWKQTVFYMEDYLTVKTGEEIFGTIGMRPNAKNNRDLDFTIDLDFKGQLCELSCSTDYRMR
# rCAG binder – binds r(CAG) RNA repeats. r(CAG) RNA repeat, TO-PRO-1 dye displacement fluorescence. inhibition, % at 3 µM. 370,000 compounds, 1.3% hits. AID 651821;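 active = inhibition above the plate cutoff, the mean of all test compounds on that plate plus 3 SD, cut at about 35% in these data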;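 note: 0% = DMSO alone and 100% = 100 µM mitoxantrone as full dye displacement; higher means more dye released from RNA so lower well fluorescence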
# ABHD5-PLIN5 inh – blocks binding of human ABHD5 to perilipin-5; Q00G26+Q8WTS1; Split G. princeps luciferase complementation, luminescence, 4 h; inhibition, % at 4 µM; 360,000 compounds, 0.78% hits; AID 602281;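 active = inhibition above the mean inhibition across every tested compound plus 3 SD, cut at about 22% in these data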;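 note: 0% = DMSO only wells and the 100% control is not disclosed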
# Rtt109 Vps75 – blocks Candida albicans Rtt109/Vps75 acetyltransferase activity | purified Rtt109/Vps75, ThioGlo CoA-SH fluorescence, 4 h | inhibition, % at 34.9 µM | 330,000 compounds, 0.16% hits;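 active = inhibition of at least 50% in every replicate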
# Numbers without * were called inactive; · = no result given. Compounds with a hit are over-represented: about 5.9% of the library has one in this group of screens.
SMILES,ALR inh,LANA-H2A inh,PRMT1 FP inh,rCAG binder,ABHD5-PLIN5 inh,Rtt109 Vps75
Cc1ccc(S(=O)(=O)Nc2ccc(S(=O)(=O)NC(C)(C)C)cc2)cc1,-20.1,-0.9,-3.7,7.8,-2.9,-2.7
CN(C)c1cccc2c(/C=N/O)ccc(N(C)C)c12,89.4*,-2.2,-1.6,1.3,-1.7,0.0
O=C(CSc1ccc2ccccc2c1)NCCCN1CCCC1=O,99.8*,-0.7,0.8,-0.9,1.8,-7.6
CCCCS(=O)(=O)N1CCCc2nc(-c3ccc(OC)cc3)ccc21,·,·,-4.9,1.8,·,·
Nc1ccccc1SC/C=C/CSc1ccccc1N,99.0*,-0.7,2.9,-2.8,-2.6,7.3
Cc1ccc(O)c(-c2cc(C(=O)NCc3ccncc3)[nH]n2)c1,90.2*,0.6,-0.5,1.3,6.2,2.7
CCOC(=O)C(=NC(C)(C)C)NNc1cc(Cl)ccc1Cl,98.6*,2.8,-2.1,1.4,-1.4,-5.7
CC1(C)S[C@@H]2[C@H](NC(=O)[C@H](N)c3ccc(O)cc3)C(=O)N2[C@H]1C(=O)O,·,-2.8,1.2,23.8,-6.8,-3.4
S=c1nc(-c2csc3c2CCCC3)[nH][nH]1,98.7*,-2.7,21.7*,13.7,-10.4,20.8
O=C(Nc1ccc2c(c1)OCCO2)N1CCN(c2ccccc2)CC1,90.5*,-3.2,-0.1,-4.9,8.6,4.0
CC(C)COc1ccc(-c2nn(-c3ccccc3)cc2/C=C2/SC(=S)N(CC(=O)O)C2=O)cc1,97.4*,-0.2,4.7,20.1,5.3,-2.4
O=C(N/N=C\c1ccc(-c2ccccc2[N+](=O)[O-])o1)C1COc2ccccc2O1 (stereo not given),75.4*,0.5,-4.4,5.4,-38.0,1.3
CCc1nnc(N/N=C/c2cc(Br)c(O)cc2O)n1N,82.6*,-9.6,6.3,2.0,-28.4,0.0
O=C1C(NC(=O)C(F)(F)Br)CCCCN1Cc1cccc(C(F)(F)F)c1 (stereo not given),·,·,0.2,-0.1,·,·
COC(=O)C[C@H]1CC[C@@H]2[C@@H](COc3ccc(NC(=O)C4CCCCC4)cc3C(=O)N2C)O1,·,·,-1.6,0.3,·,·
COC(=O)CSc1c(-c2ccccc2)c2cc(Cl)ccc2[nH]c1=O,-0.5,0.3,-1.7,-4.5,-1.8,-6.9
C[C@@H](C(=O)Nc1ccc(SC(F)F)cc1)N1C(=O)C2CCCCC2C1=O (stereo not given in full),90.3*,-2.7,7.6,0.9,-9.2,1.4
CCOCCCNC(=O)CSCc1nc(-c2ccc(SC)cc2)oc1C,·,-0.8,-2.4,-2.9,-3.3,-5.7
COc1ccc(CCCNC(=O)C2Cc3c(-c4cccc(NC(C)=O)c4)ccnc3O2)cc1 (stereo not given),·,·,-2.5,2.2,4.1,·
COc1ccc(CNS(=O)(=O)/C=C/c2ccc(F)cc2CNC(=O)OC(C)(C)C)cc1,·,·,-2.8,1.9,·,·
COc1cc(C(=O)O/N=C2\C=CC(=O)C(C)=C2)cc(OC)c1OC,97.7*,1.4,-0.5,2.9,-3.6,-5.0
Cc1cc(Br)cc2c1NC(=O)C2(c1c(C)n(C)n(-c2ccccc2)c1=O)c1c(C)n(C)n(-c2ccccc2)c1=O,1.8,-1.7,3.8,1.2,1.7,13.1
CC(O)CC(C(=O)NNc1ccccc1)C(=O)NNc1ccccc1 (stereo not given),99.1*,2.0,-2.3,1.5,-4.5,-2.1
COCCN1C(=O)CCC1(C)c1nnnn1-c1ccc2ccccc2c1 (stereo not given),·,·,2.7,0.2,2.5,·
C=CCNC(=O)/C(C#N)=C/c1ccccc1OCc1ccc(C(=O)OC)cc1,-5.4,-10.7,1.9,-5.4,22.0*,·
SMILES,ALR inh,LANA-H2A inh,PRMT1 FP inh,rCAG binder,ABHD5-PLIN5 inh,Rtt109 Vps75
O=C(C1CCCN(S(=O)(=O)c2cccs2)C1)N1CCN(Cc2ccccc2)CC1 (stereo not given),·,·,-2.0,1.6,·,·
N#Cc1c(-c2ccccc2)cc(-c2ccc(O)cc2)nc1N,99.3*,-2.7,-2.8,5.1,0.3,3.5
CCOC(=O)c1c(N)sc2c(NC(C)=O)cccc12,98.4*,-5.1,-0.9,-1.9,0.1,-10.0
O=C(Nc1nc(-c2cccs2)cs1)c1ccc(Cl)s1,97.5*,-3.0,0.1,8.7,6.3,9.7
Cn1c(CSCc2ccc(Cl)cc2)n[nH]c1=S,94.4*,-0.7,3.5,-3.5,-4.6,3.3
CCN(C(=O)COC(=O)Cc1coc2cc(C)ccc12)c1c(N)n(Cc2ccccc2)c(=O)[nH]c1=O,1.2,-1.1,0.8,6.3,-6.2,3.2
Cc1ccc(CNC(=O)c2cc3c(=O)n4ccccc4nc3n(Cc3ccco3)c2=N)cc1,23.6,3.5,4.8,16.8,30.2*,-8.0
CC(=O)Nc1ccc2c(c1)C(=O)c1ccccc1C2=O,-26.0,-5.7,1.2,8.8,-1.7,2.9
CC1(C(=O)NS(=O)(=O)c2ccc(C#N)cc2)CCN1C(=O)Cc1cccc2ccccc12 (stereo not given),·,·,2.8,11.7,-7.4,·
COC(=O)C1(C(=O)OC)C/C=C\CCN(S(=O)(=O)c2ccccc2[N+](=O)[O-])CC1,·,·,-4.8,3.5,-20.5,·
C=CCn1c(OCc2ccccc2)n[nH]c1=S,96.0*,-5.3,-5.2,-0.6,-12.7,-2.0
CN(C)c1ccc(-c2nc3cnccn3c2Nc2ccc3c(c2)OCCO3)cc1,98.5*,-5.2,4.3,0.0,1.4,0.3
Cc1sc(N)nc1-c1c(C)n(C)c2ccccc12,99.1*,0.4,8.3,3.9,-17.0,-1.1
O=C1CC(Sc2ccc(Cl)cc2)C(=O)N1Cc1ccncc1 (stereo not given),56.4,-4.0,17.7,-4.6,3.2,2.0
COc1ccccc1NC(=O)c1nc(S(=O)(=O)Cc2ccccc2)ncc1Cl,3.8,7.2,6.5,-3.4,12.3,-1.9
O=C(/C=C/c1ccc(O)cc1)c1c(O)cc(O)cc1O,98.4*,4.3,4.4,8.6,-7.3,-6.1
CCOP(=O)(OCC)C(Nc1ccccc1)c1cc(OC)ccc1OC (stereo not given),65.3,-1.7,-1.7,-5.6,0.2,3.9
O=C(Nc1ccc(O)cc1)c1ccc(NC(=O)C2CCCO2)cc1 (stereo not given),99.0*,-15.6,-4.5,-2.7,-1.7,-1.0
O=C(/C=C/c1cccs1)Nc1nc(-c2ccccc2)cs1,-7.3,2.5,-0.3,11.4,-1.8,-3.2
CC(=NC1CCCC1)c1c(C)[nH]n(-c2nc3ccccc3s2)c1=O,93.0*,-1.6,-2.5,-2.5,3.4,6.3
Cc1cc(Nc2ccc(N(C)C)cc2)n2ncnc2n1,98.2*,-1.5,5.9,-2.3,-0.1,-0.3
CCn1c(=N)c(C(=O)NC)cc2c(=O)n3cccc(C)c3nc21,·,17.0*,1.1,5.4,-0.8,-72.8
COc1cccc(CNC(=O)c2ccc(F)c(S(=O)(=O)N3CCCCC3)c2)c1,·,·,-2.5,2.4,1.5,·
O=C1CSC(c2cccnc2)N1C1CCCCC1 (stereo not given),0.6,-5.5,5.1,2.7,-4.7,3.6
